Screening results from PubChem BioAssay.
p53ts 32C kill = qHTS Screen for Compounds that Selectively Target Cancer Cells with p53 Mutations: Cytotoxicity of p53ts Cells at the Permissive Temperature | Potency, µM (doses to about 46.1 µM), for inactives: at the top dose activity change, negative = cytotoxicity, most hits filed as cytotoxic | H1299-p53A138V at 32C, ATP luminescence viability, 24 h | 130,000 tested, 0.93% active;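 further: 0% = DMSO and -100% = full killing by reference compound; nearly all actives have a fitted effect of over 55% in size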
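ATP-content luminescence (ATPlite) read-out after 24 h compound exposure at 32C in H1299-p53A138V cells (600/well). Tested up to 46 uM. Normalized to DMSO (0%) and 100 uM tamoxifen (100% killing); Hill-fit AC50.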
Peg3 imprint = qHTS Assay for Compounds that Induce Erasure of Genomic Imprints | mouse ES Peg3-LacZ reporter, beta-gal luminescence, 40 h | Potency, µM (top dose mostly 60.7 µM), inactives show top-dose activity change, positive = activation, most hits filed as activators | 110,000 tested, 0.02% active
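Each well holds 300 Peg3LacZ-Neo (maternal) female ES cells incubated 40 h at 37C, 5% CO2. LacZ is measured by BetaGlo luminescence, with AC50 and maximum efficacy derived from dose-response curves.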
HEK293 cAMP cs = qHTS Assay for Agonists of the Thyroid Stimulating Hormone Receptor: Activators of Intracellular cAMP Concentrations in Parental HEK 293; parental HEK293 CNG cAMP sensor, membrane potential fluorescence; Potency, µM (doses to about 57.1 µM), for the others: at the highest dose activation, actives largely listed as activators; 73,000 tested, 2.5% active; AID 938, 2007; further: % of control where 0% means no effect; nearly all actives have a fitted effect of over 55% in size
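Counterscreen for endogenous-receptor signalling: CNG-channel HEK 293 cells report cAMP rise by membrane depolarization. After 60 min dye equilibration with 100 uM RO 20-1724, compounds incubated 30 min before bottom-read fluorescence at 590 nm.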
TSHR agonist = qHTS Assay for Agonists of the Thyroid Stimulating Hormone Receptor; Thyrotropin receptor (Homo sapiens), P16473; HEK293-CNG-TSHR cells (CNG channel as cAMP sensor), membrane potential dye, cAMP; Potency, µM (series often up to 57.1 µM), for inactives: at the top dose activation, most hits filed as activators; 73,000 tested, 0.48% active; AID 926, 2007; active means well fitted activation curve with a large enough effect in the main read-out, with a control signal flat, not every such curve was filed as active; inconclusive means small, poorly fitted or top-dose-only effect, or a change in a side signal; inactive means no such curve, though single readings can be large or run the other way; % of control where 0% means no effect;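 further: the control signal comes from parental cells without the receptor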
Target sequence (P16473 whole entry, looked up): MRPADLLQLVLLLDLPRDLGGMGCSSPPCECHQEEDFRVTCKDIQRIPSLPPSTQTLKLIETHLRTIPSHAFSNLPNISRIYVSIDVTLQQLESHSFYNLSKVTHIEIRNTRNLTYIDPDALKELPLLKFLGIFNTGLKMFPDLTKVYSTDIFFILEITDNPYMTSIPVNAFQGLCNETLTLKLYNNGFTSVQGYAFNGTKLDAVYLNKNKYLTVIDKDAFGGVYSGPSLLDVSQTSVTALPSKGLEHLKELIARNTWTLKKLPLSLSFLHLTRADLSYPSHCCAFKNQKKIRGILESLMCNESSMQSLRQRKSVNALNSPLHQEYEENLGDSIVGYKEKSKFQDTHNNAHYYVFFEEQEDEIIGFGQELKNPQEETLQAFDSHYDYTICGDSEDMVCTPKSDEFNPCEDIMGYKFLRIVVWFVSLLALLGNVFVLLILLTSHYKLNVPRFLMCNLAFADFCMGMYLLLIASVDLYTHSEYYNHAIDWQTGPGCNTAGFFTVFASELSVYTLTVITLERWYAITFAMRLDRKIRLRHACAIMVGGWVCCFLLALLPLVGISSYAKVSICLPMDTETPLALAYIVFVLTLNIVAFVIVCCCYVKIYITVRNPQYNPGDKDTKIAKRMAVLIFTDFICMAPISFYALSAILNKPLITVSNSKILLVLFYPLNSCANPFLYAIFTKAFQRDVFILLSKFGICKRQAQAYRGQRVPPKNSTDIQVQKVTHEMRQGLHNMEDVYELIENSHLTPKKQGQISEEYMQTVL
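HEK 293 cells stably expressing TSHR and a modified CNG channel, with CNG-only parental cells as counterscreen, were preloaded 60 min at room temperature with membrane potential dye containing 100 uM RO 20-1724. Compound exposure was 30 min, and depolarization was read as fluorescence at 590 nm.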
IkB signaling = IkB Signaling | ABC-DLBCL IkBa-CBG/CBR dual luciferase ratio, 4 h; response scale: scaled: untreated 0%, proteasome inhibitor 100% | 110,000 tested, 0.04% active | AID 445, 2006 | Potency, µM (series often up to 57.1 µM), inactives show at the highest dose IkBa stabilization activation; active means well fitted curve in the direction sought with a large enough effect in the signal ratio, not every such curve was filed as active; inconclusive means small, poorly fitted or top-dose-only effect, or a change in a side signal; the % refers to the signal ratio;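 further: the direction sought is a rising ratio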
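Luminescence ratio of IκBα-fused green versus native red beetle luciferase in OCI-Ly3 cells, 4 h post-doxycycline with compound; red signal alone, scaled from basal (0%) to zero light (-100%), flagged nonspecific or cytotoxic effects.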
p53ts 39C kill = qHTS Screen for Compounds that Selectively Target Cancer Cells with p53 Mutations: Cytotoxicity of p53ts Cells at the Nonpermissive Temperature; H1299-p53A138V viability at 39C, ATP luminescence, 24 h; Potency, µM (doses to about 46.1 µM), for inactives: at the top dose activity change, negative = cell killing, hits mostly cytotoxic; 130,000 tested, 1.5% active; further: on the % scale 0 is the no-effect control and ±100 the full control effect; nearly all actives have a fitted effect of over 55% in size
Active calls of the source: *; ? = inconclusive; . = no result shown; [ ] = dose if it differs, or a comment. Rows were chosen to be rich in hits. Some 3.1% of all compounds tested hit in one or more screens of this group. Unless noted, the call rests on the fitted dose curve; in most records, active means well fitted curve in the direction sought with a large enough effect; inconclusive means small, poorly fitted or top-dose-only effect, or another doubt; inactive means no such curve, though single readings can be large; an effect the other way counts as inactive or inconclusive. Potency means the concentration at half of the fitted maximal effect.

SMILES	p53ts 32C kill	Peg3 imprint	HEK293 cAMP cs	TSHR agonist	IkB signaling	p53ts 39C kill
O=C(c1ccccc1)c1cn(CC(=O)N2CCCC2)c2ccccc12	2%	-10%	7%	5%	1%	15%
COc1cc2c(C(=O)N3CCN(C)CC3)c(C)n(C)c2cc1Br	-8%	-2%	20µM*	?	2%	6%
Cc1cc(Cc2cc(C)c(N)cc2N)c(N)cc1N	-5%[9.22 µM]	?	0%[11.4 µM]	3%[11.4 µM]	-1%[11.4 µM]	-12%[9.22 µM]
[O]=[Cr](=[O])([OH])[O][Cr](=[O])(=[O])[OH]	-5%[1.84 µM]	-18%	-22%	?	6%	10µM*
O=C(O)c1cc2ccccc2oc1=O	11%	5%	20µM*	?	9%	3%
c1cc(OCC2CO2)cc(OCC2CO2)c1 (stereo not given)	-4%[1.84 µM]	3%	-7%	?	?	25µM*
CN1CC[C@]2(C)c3cc(O)ccc3N(C)[C@@H]12	20µM*	-5%[16.8 µM]	-2%	1%	?	25µM*
CC(=O)c1c(O)n(C)c(=S)n(-c2ccccc2)c1=O	14%	-10%	1µM*	?	-1%	1%
C[CH2][Hg][S]c1ccccc1C(=O)O	1µM*	-88%	.	.	.	1.3µM*
NC(=O)CI	6.3µM*	-34%	-2%	2%	2%	5µM*
Cc1cccc(-c2nc3ccccc3c(=O)n2-n2cccc2)c1	0%	-17%	4µM*	?	-1%	11%
CCn1nc(-c2cccs2)nc2c(=O)n(C)c(=O)nc1-2	2µM*	-94%	3.2µM*	?	?	4µM*
C[C@H](N[C@@H](C)CCc1ccccc1)[C@H](O)c1ccc(O)cc1	24%	.	?	?	2%	11%
CN=C=S	-5%[1.84 µM]	1%	30%	1%	-1%	10%
CCCn1c(C)c(C(=O)c2cccc3ccccc23)c2ccccc21	-7%	-22%	13µM*	?	?	-23%
COc1cccc(N2CCN(Cc3cccc(Cl)c3)CC2)c1	-8%	-9%	13%	25µM*	3%	-4%
CN(C)CCCc1c[nH]c2ccccc12	4%[9.22 µM]	-2%[10.9 µM]	1%[11.4 µM]	2%[11.4 µM]	0%[11.4 µM]	-9%[9.22 µM]
Clc1nc(Cl)nc(Nc2ccccc2Cl)n1	-4%[1.84 µM]	-23%	-22%	?	-1%	2%
COC(=O)c1cn(CCOc2ccccc2)c2ccccc12	-11%	-18%	20µM*	?	1%	-5%
ClC1=C(Cl)C2(Cl)C3C4C=CC(C4)C3C1(Cl)C2(Cl)Cl (stereo not given)	-6%	6%	-6%	30%	?	4%
CCCCn1c(NC(=O)c2ccco2)c(C(=O)OCC)c2nc3ccccc3nc21	5%	-22%	6.3µM*	?	4%	-2%
COCCOC(=O)c1c(N)n(Cc2ccccc2)c2nc3ccccc3nc12	7%	-8%	16µM*	?	-1%	-12%
CC(C)=CCCC1(C)C=Cc2c(O)c3c(c(CC=C(C)C)c2O1)OC12C(=CC4CC1C(C)(C)OC2(C/C=C(/C)C(=O)O)C4=O)C3=O (stereo not given)	4µM*	-34%	.	.	.	6.3µM*
CCC(C)C(=O)c1c(O)c(C)c2oc3c(C)c(O)c(C(=O)C(C)CC)c(O)c3c2c1O (stereo not given)	13µM*	6%	.	.	.	13µM*
C[C@@H]1CC[C@@H]2N(C1)C[C@H]1[C@@](O)([C@H](O)C[C@]3(O)[C@H]4CC[C@H]5[C@]6(O)O[C@]4(C[C@]13O)[C@@]5(C)CC[C@@H]6O)[C@@]2(C)O	13%[9.22 µM]	6%[10.9 µM]	10%[11.4 µM]	-4%[11.4 µM]	1%[11.4 µM]	-8%[9.22 µM]
SMILES	p53ts 32C kill	Peg3 imprint	HEK293 cAMP cs	TSHR agonist	IkB signaling	p53ts 39C kill
N#Cc1ccc(CN2CCCC3(CCN(C(=O)Oc4ccccc4)CC3)C2)cc1	-3%	.	16µM*	?	7%[11.4 µM]	-9%
O=C(Oc1ccccc1)N1CCC[C@@]2(CCN(Cc3cc(C(F)(F)F)cc(C(F)(F)F)c3)C2)C1	-10%	.	16µM*	?	1%[11.4 µM]	-8%
CCNC(C)(C)[C@@H](SS)c1ccc(Br)cc1	-4%[9.22 µM]	-13%[10.9 µM]	-12%[11.4 µM]	-1%[11.4 µM]	0%[11.4 µM]	2%[9.22 µM]
CCN[C@]1(c2cccs2)CCCCC1=O	0%[20.6 µM]	-4%[16.8 µM]	6%[25.6 µM]	5µM*	0%[25.6 µM]	6%[20.6 µM]
O=C(c1cc2ccccc2oc1=O)N1CCC2(CC1)OCCO2	9%	6%	3%	-6%	-1%	14%
CN1[C@@H]2CC[C@H]1CC(OC(c1ccc(F)cc1)c1ccc(F)cc1)C2 (stereo not given in full)	10%	-30%	32µM*	?	?	-5%
CN(C)CS/C(N)=N/[C@H](O)C(Cl)(Cl)Cl	-5%[9.22 µM]	-11%[10.9 µM]	-10%[11.4 µM]	0%[11.4 µM]	1%[11.4 µM]	-4%[9.22 µM]
N[C@]1(C(=O)O)CC[C@@H](C(=O)O)C1	.	.	-2%	.	0%	.
CCCCC[CH2][Hg][S]C1=C2N=CNC2NC(N)=N1 (stereo not given)	.	-69%[10.9 µM]	.	.	.	.
CC(C)c1ccc2c(c1)CC[C@@H]1[C@@](C)(CN)CCC[C@@]21C	.	.	-30%	?	?	.
C=CC(=O)OCC(CC)CCCC (stereo not given)	-8%[1.84 µM]	2%	2%	?	0%	9%
Cc1ccc(-c2nc3ccccc3c(=O)n2-n2cccc2)cc1	6%	-24%	24%	.	-2%	2%
CCNC(=O)[C@@H]1O[C@@H](n2cnc3c(N)ncnc32)[C@@H](O)[C@H]1O	15%	.	0.16µM*	?	?	-6%
